# According to the supplement of paper PMC4466140:
# Key:
# Assay in all cases: SPOT peptide array binding signal intensity (averaged, normalized) (arbitrary units (background-subtracted, floor 0; scale differs between SH3 domains)); higher = stronger binding of the SH3 domain to the peptide
# [1] = target: SpBzz1-D2
# Procedure: (§1)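 GST-tagged SH3 domains from S. cerevisiae (Sc), A. gossypii (Ag), C. albicans (Ca) and S. pombe (Sp) were incubated at 10 ug/ml overnight at 4 C on cellulose SPOT membranes carrying 292 synthetic 15-mer peptides mined from the S. cerevisiae proteome (cysteines replaced by serines). Binding was detected with anti-GST antibody, HRP secondary and chemiluminescence, quantified with Genespotter, and reported as normalized spot intensities averaged over biological replicates.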
# [2] = target: SpCyk3
# Procedure: as §1
# [3] = target: SpHof1
# Procedure: as §1
# [4] = target: SpHof1-2
# Procedure: as §1
# [5] = target: SpHof1-3
# Procedure: as §1
# [6] = target: SpHse1
# Procedure: as §1
# [7] = target: SpLsb1
# Procedure: as §1
# [8] = target: SpLsb4
# Procedure: as §1
# [9] = target: SpMyo1
# Procedure: as §1
# [10] = target: SpNbp2
# Procedure: as §1
# [11] = target: SpPex13
# Procedure: as §1
# [12] = target: SpRvs167
# Procedure: as §1
# [13] = target: SpSla1-D1-D2
# Procedure: as §1
# [14] = target: SpSla1-D3
# Procedure: as §1
# [15] = target: AgAbp1
# Procedure: as §1
# [16] = target: AgBbc1
# Procedure: as §1
# [17] = target: AgBem1-D1
# Procedure: as §1
# [18] = target: AgBzz1-D1
# Procedure: as §1
# [19] = target: AgBzz1-D2
# Procedure: as §1
# [20] = target: AgCyk3
# Procedure: as §1
# [21] = target: AgFus1
# Procedure: as §1
# [22] = target: AgHof1
# Procedure: as §1
# [23] = target: AgHse1
# Procedure: as §1
# [24] = target: AgLsb1
# Procedure: as §1
# [25] = target: AgLsb4
# Procedure: as §1
# [26] = target: AgMyo5
# Procedure: as §1
# [27] = target: AgNbp2
# Procedure: as §1
# [28] = target: AgRvs167
# Procedure: as §1
# [29] = target: AgSho1
# Procedure: as §1
# [30] = target: AgSla1-D1-D2
# Procedure: as §1
# [31] = target: AgSla1-D3
# Procedure: as §1
# [32] = target: CaAbp1-D1
# Procedure: as §1
# [33] = target: CaAbp1-D2
# Procedure: as §1
# [34] = target: CaBbc1
# Procedure: as §1
# [35] = target: CaBem1-D1
# Procedure: as §1
# [36] = target: CaBzz1-D1
# Procedure: as §1
# [37] = target: CaBzz1-D2
# Procedure: as §1
# [38] = target: CaCyk3
# Procedure: as §1
# [39] = target: CaFus1
# Procedure: as §1
# [40] = target: CaHof1
# Procedure: as §1
# [41] = target: CaHse1
# Procedure: as §1
# [42] = target: CaLsb1
# Procedure: as §1
# [43] = target: CaLsb4
# Procedure: as §1
# [44] = target: CaMyo5
# Procedure: as §1
# [45] = target: CaNbp2
# Procedure: as §1
# [46] = target: CaRvs167
# Procedure: as §1
# [47] = target: CaRvs167-3
# Procedure: as §1
# [48] = target: CaSho1
# Procedure: as §1
# [49] = target: CaSla1-D1-D2
# Procedure: as §1
# [50] = target: CaSla1-D3
# Procedure: as §1
# [51] = target: ScAbp1
# Procedure: as §1
# [52] = target: ScBbc1
# Procedure: as §1
# [53] = target: ScBem1-D1
# Procedure: as §1
# [54] = target: ScBzz1-D1
# Procedure: as §1
# [55] = target: ScBzz1-D2
# Procedure: as §1
# [56] = target: ScCyk3
# Procedure: as §1
# [57] = target: ScFus1
# Procedure: as §1
# [58] = target: ScHof1
# Procedure: as §1
# [59] = target: ScHse1
# Procedure: as §1
# [60] = target: ScLsb1
# Procedure: as §1
# [61] = target: ScLsb2
# Procedure: as §1
# [62] = target: ScLsb3
# Procedure: as §1
# [63] = target: ScLsb4
# Procedure: as §1
# [64] = target: ScMyo3
# Procedure: as §1
# [65] = target: ScMyo5
# Procedure: as §1
# [66] = target: ScNbp2
# Procedure: as §1
# [67] = target: ScPex13
# Procedure: as §1
# [68] = target: ScRvs167
# Procedure: as §1
# [69] = target: ScSho1
# Procedure: as §1
# [70] = target: ScSla1-D1-D2
# Procedure: as §1
# [71] = target: ScSla1-D3
# Procedure: as §1
# [72] = target: SpAbp1-D1
# Procedure: as §1
# [73] = target: SpBbc1
# Procedure: as §1
# [74] = target: SpBzz1-D1
# Procedure: as §1
binder,measurement,setting,value
RSRRSSFAYPQQVAI,SPOT peptide array binding signal intensity,[1],≤ 0
same,SPOT peptide array binding signal intensity,[2],1.5
same,SPOT peptide array binding signal intensity,[3],93.5
same,SPOT peptide array binding signal intensity,[4],13
same,SPOT peptide array binding signal intensity,[5],203
same,SPOT peptide array binding signal intensity,[6],168
same,SPOT peptide array binding signal intensity,[7],7.75
same,SPOT peptide array binding signal intensity,[8],59
same,SPOT peptide array binding signal intensity,[9],6.75
same,SPOT peptide array binding signal intensity,[10],91
same,SPOT peptide array binding signal intensity,[11],17
same,SPOT peptide array binding signal intensity,[12],8.83
same,SPOT peptide array binding signal intensity,[13],3
same,SPOT peptide array binding signal intensity,[14],10
TKIRRRPQQPLTDFT,SPOT peptide array binding signal intensity,[15],21
same,SPOT peptide array binding signal intensity,[16],109
same,SPOT peptide array binding signal intensity,[17],32
same,SPOT peptide array binding signal intensity,[18],42.5
same,SPOT peptide array binding signal intensity,[19],82
same,SPOT peptide array binding signal intensity,[20],2
same,SPOT peptide array binding signal intensity,[21],150
same,SPOT peptide array binding signal intensity,[22],39.8
same,SPOT peptide array binding signal intensity,[23],61.5
same,SPOT peptide array binding signal intensity,[24],22
same,SPOT peptide array binding signal intensity,[25],18
same,SPOT peptide array binding signal intensity,[26],0.5
same,SPOT peptide array binding signal intensity,[27],6
same,SPOT peptide array binding signal intensity,[28],2.33
same,SPOT peptide array binding signal intensity,[29],3
same,SPOT peptide array binding signal intensity,[30],12.5
same,SPOT peptide array binding signal intensity,[31],3.5
same,SPOT peptide array binding signal intensity,[32],276
same,SPOT peptide array binding signal intensity,[33],158
same,SPOT peptide array binding signal intensity,[34],518
same,SPOT peptide array binding signal intensity,[35],13
same,SPOT peptide array binding signal intensity,[36],137
same,SPOT peptide array binding signal intensity,[37],147
same,SPOT peptide array binding signal intensity,[38],76
same,SPOT peptide array binding signal intensity,[39],338
same,SPOT peptide array binding signal intensity,[40],0.25
same,SPOT peptide array binding signal intensity,[41],6.5
same,SPOT peptide array binding signal intensity,[42],≤ 0
same,SPOT peptide array binding signal intensity,[43],22.5
same,SPOT peptide array binding signal intensity,[44],1.5
RLSRLLLSLPPESFT,SPOT peptide array binding signal intensity,[15],21.5
same,SPOT peptide array binding signal intensity,[16],5.5
same,SPOT peptide array binding signal intensity,[17],356
same,SPOT peptide array binding signal intensity,[18],101
same,SPOT peptide array binding signal intensity,[19],145
same,SPOT peptide array binding signal intensity,[20],2
same,SPOT peptide array binding signal intensity,[21],878
same,SPOT peptide array binding signal intensity,[22],96.5
same,SPOT peptide array binding signal intensity,[23],1240
same,SPOT peptide array binding signal intensity,[24],17.8
same,SPOT peptide array binding signal intensity,[25],108
same,SPOT peptide array binding signal intensity,[26],≤ 0
same,SPOT peptide array binding signal intensity,[27],47.5
same,SPOT peptide array binding signal intensity,[28],6.5
same,SPOT peptide array binding signal intensity,[29],70
same,SPOT peptide array binding signal intensity,[30],85
same,SPOT peptide array binding signal intensity,[31],5.5
same,SPOT peptide array binding signal intensity,[32],152
same,SPOT peptide array binding signal intensity,[33],48
same,SPOT peptide array binding signal intensity,[34],73.5
same,SPOT peptide array binding signal intensity,[35],1
same,SPOT peptide array binding signal intensity,[36],46
same,SPOT peptide array binding signal intensity,[37],138
same,SPOT peptide array binding signal intensity,[38],17
same,SPOT peptide array binding signal intensity,[39],3850
same,SPOT peptide array binding signal intensity,[40],0.5
same,SPOT peptide array binding signal intensity,[41],33.5
same,SPOT peptide array binding signal intensity,[42],1.5
same,SPOT peptide array binding signal intensity,[43],37.5
same,SPOT peptide array binding signal intensity,[44],28
same,SPOT peptide array binding signal intensity,[45],287
same,SPOT peptide array binding signal intensity,[46],64.2
same,SPOT peptide array binding signal intensity,[47],1010
same,SPOT peptide array binding signal intensity,[48],588
same,SPOT peptide array binding signal intensity,[49],≤ 0
same,SPOT peptide array binding signal intensity,[50],45.5
same,SPOT peptide array binding signal intensity,[51],49
same,SPOT peptide array binding signal intensity,[52],1.25
same,SPOT peptide array binding signal intensity,[53],102
same,SPOT peptide array binding signal intensity,[54],94
same,SPOT peptide array binding signal intensity,[55],118
same,SPOT peptide array binding signal intensity,[56],89
same,SPOT peptide array binding signal intensity,[57],1180
same,SPOT peptide array binding signal intensity,[58],1
same,SPOT peptide array binding signal intensity,[59],1930
same,SPOT peptide array binding signal intensity,[60],1.5
same,SPOT peptide array binding signal intensity,[61],9
same,SPOT peptide array binding signal intensity,[62],127
same,SPOT peptide array binding signal intensity,[63],4.5
same,SPOT peptide array binding signal intensity,[64],≤ 0
same,SPOT peptide array binding signal intensity,[65],6
same,SPOT peptide array binding signal intensity,[66],176
same,SPOT peptide array binding signal intensity,[67],1.75
same,SPOT peptide array binding signal intensity,[68],20.3
same,SPOT peptide array binding signal intensity,[69],1770
same,SPOT peptide array binding signal intensity,[70],≤ 0
same,SPOT peptide array binding signal intensity,[71],5.75
same,SPOT peptide array binding signal intensity,[72],198
same,SPOT peptide array binding signal intensity,[73],0.5
same,SPOT peptide array binding signal intensity,[74],315
same,SPOT peptide array binding signal intensity,[1],≤ 0
same,SPOT peptide array binding signal intensity,[2],10
same,SPOT peptide array binding signal intensity,[3],252
same,SPOT peptide array binding signal intensity,[4],24.2
same,SPOT peptide array binding signal intensity,[5],441
same,SPOT peptide array binding signal intensity,[6],1330
same,SPOT peptide array binding signal intensity,[7],1.25
same,SPOT peptide array binding signal intensity,[8],20
same,SPOT peptide array binding signal intensity,[9],6.5
same,SPOT peptide array binding signal intensity,[10],76
same,SPOT peptide array binding signal intensity,[11],16
same,SPOT peptide array binding signal intensity,[12],13.7
same,SPOT peptide array binding signal intensity,[13],≤ 0
same,SPOT peptide array binding signal intensity,[14],6
